This note sets out measurements from PubChem BioAssay (NCI).

Molecules are shown by their SMILES. The panel holds about 83,000 compounds, 20% with a hit somewhere; the sample as a whole holds those more often.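 Method: cells in 96-well plates; compound added at one concentration; 48 h incubation; percent growth measured; values under 10 scored active.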 The source made the active and inactive calls.

This experiment deals with HL-60(TB) leukemia. In words: NCI-60 one-dose screen, 48 h (100 = growth as untreated, 0 = no growth, -100 = all killed). The following applies: 10 µM unless noted.
Turning to `Cc1ncc(C#N)c(N)n1`, the growth is 109% (inactive). For `O=[N+]([O-])c1cc(Br)cc2c1[nH]c1ccc(Br)cc12` the value was 85% (inactive); for `C#CCOc1ccc2ncnc(Nc3cccc(CNC(=O)C=C)c3)c2c1`, 97.4% [8.25 µM] (inactive).

For `O=C(OCc1ccc2c(Cl)cc(Cl)c(O)c2n1)N1CCNCC1`, the growth is 64.5% (inactive). For `O=C(N/N=C/c1cc2ccccc2c2ccccc12)c1cc(O)c(O)c(O)c1` the value was 39.9% (inactive). For `CCOC(=O)n1cnc2c(Cl)ncnc21` the value was 106% (inactive); for `O=C1Nc2c(ccc(Cl)c2Cl)/C1=C/c1ccc([N+](=O)[O-])cc1`, 74.1% (inactive).

Consider `O=C(Oc1ccc(CCl)cc1)c1ccccc1`, for which the growth was -44.6% (active). For `C=C1C(=O)O[C@H]2[C@H]1CC/C(COC(=O)c1ccc(C(=O)O)s1)=C\CC[C@@]1(C)O[C@@H]21` the value was -31.4% (active); for `CC1=C(C)C(=O)C(Nc2cccc(C(=O)OC(C)(C)C)c2)=C(Br)C1=O`, 54.9% (inactive); for `CCN1C(=O)N(CC)C2C1NN=c1s/c(=C\c3cccc(F)c3)c(=O)n12` (stereo not given), -16.9% (active). For `O=C(N=C1C(=O)C2(CCCCC2)C2(N=C(c3ccccc3)OC2=O)C12CCCCC2)c1ccccc1` (stereo not given) the value was 71.8% (inactive). For `CC(=O)Nc1ccc2c(c1)C(=O)c1cccc(C(=O)O)c1-2` the value was 97.2% (inactive); for `COc1ccccc1CNc1c2ccccc2nc2ccccc12`, 44.8% (inactive). Turning to `NCCSC(C[N+](=O)[O-])c1ccccc1Cl` (stereo not given), the growth is 31.8% (inactive). `COc1cc2nc(Cc3ccc(C)cc3)[nH]c(=O)c2cc1OC`: the growth is 98.7% (inactive).

For `COc1cc(-c2cc(-c3nc4ccc(Cl)cc4[nH]3)[nH]n2)cc(OC)c1OC`, the growth is 38.4% (inactive). For `C=C(C)[C@@H]1CC[C@]2(C(=O)O)CC[C@]3(C)[C@H](CC[C@@H]4[C@@]5(C)C[C@@H](CC#Cc6ccc(C(C)=O)s6)[C@H](O)C(C)(C)[C@@H]5CC[C@]43C)[C@@H]12` the value was 54% (inactive); for `Cn1c(C(N)=O)cc2c1-c1nc(NC3CCCCC3)ncc1CCC2`, 105% (inactive). For `Nc1ncc(-c2cnn(C3CCNCC3)c2)cc1-c1nc2cc(Cl)ccc2o1` the value was -71.3% (active); for `OC(c1ccccc1)(c1ccccc1)C(F)(F)F`, 77.1% (inactive). For the compound `COc1ccc(C2Nc3nc(OC)n(C)c(=O)c3N=C3c4ccccc4C(=O)C32)cc1` (stereo not given), the growth was 67.1% (inactive). For `Cc1ccccc1NS(=O)(=O)c1cccc(C(=O)Nc2ccc(Br)cc2)c1` the value was 27.6% [25 µM] (inactive). For `O=C(Nc1ccc(C23CC4CC(CC(c5ccccc5)(C4)C2)C3)cc1)c1cccs1` the value was 51% (inactive); for `Nc1c(C(=O)Nc2cccc(Cl)c2)sc2nc3c(cc12)CCCC3`, 78.8% (inactive). For `C=C(c1ccc(C(=O)O)c(F)c1)c1cc2c(cc1C)C(C)(C)C=CC2(C)C` the value was 86.3% (inactive). On to `C/C(=N/NC(N)=S)C(=O)O`, for which the growth was 85.3% (inactive). For `Clc1ccc(C2=NN=C3C(Cc4ccccc4)=Nc4ccccc4N3C2)cc1` the value was 25.2% (inactive). For `O=c1n(CC2CO2)c(=O)n(CC2CO2)c(=O)n1CC1CO1` (stereo not given) the value was 20.4% (inactive).

In the case of `CC1(C)C2CCC(O)(C(=O)O)C1C2` (stereo not given), the growth is 107% (inactive).

For `O=C1c2c(c3c4cc(Br)ccc4[nH]c3c3ccc4ccccc4c23)C(=O)N1O`, the growth was 116% (inactive). For `Oc1ccccc1-c1nnc(CNc2ccc(Cl)cc2)o1` the value was 4.56% (active); for `C#C[C@H](O)/C=C/CCCCCCC#C[C@H](O)CC[C@@H](O)C#CCCCCCC/C=C/[C@@H](O)C#C`, -70.8% (active); for `O=C1SCN(Cc2ccccc2)CN1Cc1ccccc1`, 70.7% (inactive). As for `CCN(CC)c1ccc(CNc2cc(C)nc3ccc(OC)cc23)cc1`, the growth is -56.3% (active). On to `COc1cc2nc(SCc3cc(OC)c(OC)c(OC)c3)n(-c3ccccc3OC)c(=O)c2cc1OC`, for which the growth was -16% (active). For `C#CCOc1cccc(Nc2c(Cl)c(CCl)nc3ccc(Oc4ccccc4)cc23)c1` the value was 41.4% (inactive); for `FC(F)(F)c1ccc(CNc2ccc(Cc3c[nH]c4ncc(Cl)cc34)cn2)cn1`, 4.54% (active); for `CCOc1ccc2nc(C)cc(Nc3ccc(Br)cc3)c2c1`, 107% (inactive). On to `CN(C)c1nc(-c2ccco2)n2nc(-c3ccc(Cl)cc3)cc2n1`, for which the growth is 90.8% (inactive).
